# Measured values as given in the supplement of paper PMC8728848.
# The sample as a whole holds a higher share of the strongest signals than the screen did.
# B1: Epa22 (Candida glabrata) (protein)
# chain: MGSSHHHHHHSSGLVPRGSHMKRALSSQNPFGYPIGCSPQSTNVIPGLTMELYSYPIVSGTPPNCYDASYVDPEYPRTGYLKRKMIGKSTGVTGSLNYKFSVEKACMVKYGNLPAGYNYNEPLTVSNFTMLLYGYFKPQTSGIHTFFVNADDLLYINFGAGNAFDCCKREDSKFKLGEYVAYDIWHVDSSKNKVSLNLEKDVYYPIRMFFNNIGKDSSLDLSFSVNGAVEHITDFSGYLYSVPDQPDACPAPIGYDTTCK
# Experiments:
# Test in all cases: glycan array binding signal (z-score within array); higher = stronger binding
# Details in all cases: glycan notation: IUPAC condensed, linker removed
# [1] = molecular target: Fuc(a1-2)Gal(b1-4)GlcNAc(b1-3)Gal(b1-4)GlcNAc(b1-2)Man(a1-3)[Fuc(a1-2)Gal(b1-4)GlcNAc(b1-3)Gal(b1-4)GlcNAc(b1-2)Man(a1-6)]Man(b1-4)GlcNAc(b1-4)GlcNAc
# Procedure, shortened: (§1)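 Negative Z-scores can be read as non-binding. The Z-score is calculated within each array and then averaged across arrays of one protein sequence at different concentrations or buffers and across linkers. Arrays, 3228 in all, were curated from the Consortium for Functional Glycomics database and kept only where the protein sequence was available.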
# [2] = molecular target: Fuc(a1-2)Gal6S(b1-3)GlcNAc6S
# Procedure, shortened: as §1
# [3] = molecular target: Fuc(a1-2)[Gal(a1-3)]Gal(b1-4)[Fuc(a1-3)]GlcNAc(b1-3)GalNAc
# Procedure, shortened: as §1
# [4] = molecular target: Fuc(a1-2)[Gal(a1-4)]Gal(b1-4)GlcNAc
# Procedure, shortened: as §1
# [5] = molecular target: Fuc(a1-2)[GalNAc(a1-3)]Gal(b1-4)GlcNAc(b1-3)Gal(b1-4)GlcNAc(b1-3)Gal(b1-4)GlcNAc
# Procedure, shortened: as §1
# [6] = molecular target: Gal(a1-3)Gal(b1-3)GlcNAc(b1-6)GalNAc
# Procedure, shortened: as §1
# Gal(a1-3)Gal(b1-4)GlcNAc = molecular target: Gal(a1-3)Gal(b1-4)GlcNAc
# Procedure, shortened: as §1
# [7] = molecular target: Gal(a1-3)Gal(b1-4)GlcNAc(b1-2)Man
# Procedure, shortened: as §1
# Gal(a1-4)GlcNAc = molecular target: Gal(a1-4)GlcNAc
# Procedure, shortened: as §1
# Gal(a1-6)Glc = molecular target: Gal(a1-6)Glc
# Procedure, shortened: as §1
# Gal(b1-3)Gal = molecular target: Gal(b1-3)Gal
# Procedure, shortened: as §1
# [8] = molecular target: Gal(b1-3)GalNAc(a1-3)[Fuc(a1-2)]Gal(b1-4)GlcNAc
# Procedure, shortened: as §1
# [9] = molecular target: Gal(b1-3)GalNAc(b1-4)Gal(b1-4)Glc
# Procedure, shortened: as §1
# [10] = molecular target: Gal(b1-3)GlcNAc(a1-6)Gal(b1-4)GlcNAc
# Procedure, shortened: as §1
# [11] = molecular target: Gal(b1-3)GlcNAc(b1-3)Gal(b1-4)GlcNAc
# Procedure, shortened: as §1
# [12] = molecular target: Gal(b1-3)GlcNAc(b1-3)Gal(b1-4)GlcNAc(b1-6)[Gal(b1-3)GlcNAc(b1-3)]Gal(b1-4)Glc
# Procedure, shortened: as §1
# [13] = molecular target: Gal(b1-4)GlcNAc(b1-2)[Gal(b1-4)GlcNAc(b1-6)]Man(a1-6)[GlcNAc(b1-4)][Gal(b1-4)GlcNAc(b1-2)Man(a1-3)]Man(b1-4)GlcNAc(b1-4)GlcNAc
# Procedure, shortened: as §1
# [14] = molecular target: Gal(b1-4)GlcNAc(b1-3)Gal(b1-4)GlcNAc(b1-2)Man(a1-3)[Gal(b1-4)GlcNAc(b1-3)Gal(b1-4)GlcNAc(b1-2)Man(a1-6)]Man(b1-4)GlcNAc(b1-4)GlcNAc
# Procedure, shortened: as §1
# [15] = molecular target: Gal(b1-4)GlcNAc(b1-3)Gal(b1-4)GlcNAc(b1-3)Gal(b1-4)GlcNAc(b1-3)Gal(b1-4)GlcNAc(b1-3)Gal(b1-4)GlcNAc(b1-2)Man(a1-3)[Gal(b1-4)GlcNAc(b1-3)Gal(b1-4)GlcNAc(b1-3)Gal(b1-4)GlcNAc(b1-3)Gal(b1-4)GlcNAc(b1-3)Gal(b1-4)GlcNAc(b1-2)Man(a1-6)]Man(b1-4)GlcNAc(b1-4)[Fuc(a1-6)]GlcNAc
# Procedure, shortened: as §1
# [16] = molecular target: Gal(b1-4)GlcNAc(b1-3)GalNAc
# Procedure, shortened: as §1
# [17] = molecular target: Gal(b1-4)GlcNAc(b1-3)[GlcNAc(b1-6)]Gal(b1-4)GlcNAc
# Procedure, shortened: as §1
# Gal4S(b1-4)GlcNAc = molecular target: Gal4S(b1-4)GlcNAc
# Procedure, shortened: as §1
# Gal6S(b1-3)GlcNAc6S = molecular target: Gal6S(b1-3)GlcNAc6S
# Procedure, shortened: as §1
# Gal6S(b1-4)Glc6S = molecular target: Gal6S(b1-4)Glc6S
# Procedure, shortened: as §1
# Gal6S(b1-4)GlcNAc6S = molecular target: Gal6S(b1-4)GlcNAc6S
# Procedure, shortened: as §1
# [18] = molecular target: GalNAc(b1-3)Gal(a1-4)Gal(b1-4)GlcNAc(b1-3)Gal(b1-4)Glc
# Procedure, shortened: as §1
# GalNAc(b1-3)GalNAc = molecular target: GalNAc(b1-3)GalNAc
# Procedure, shortened: as §1
# [19] = molecular target: GalNAc(b1-4)GlcNAc(b1-2)Man
# Procedure, shortened: as §1
# GlcA(b1-6)Gal = molecular target: GlcA(b1-6)Gal
# Procedure, shortened: as §1
# [20] = molecular target: GlcNAc(a1-4)Gal(b1-4)GlcNAc(b1-3)Gal(b1-4)GlcNAc
# Procedure, shortened: as §1
# [21] = molecular target: GlcNAc(b1-2)Man(a1-3)[GlcNAc(b1-4)][GlcNAc(b1-2)Man(a1-6)]Man(b1-4)GlcNAc(b1-4)[Fuc(a1-6)]GlcNAc
# Procedure, shortened: as §1
# [22] = molecular target: GlcNAc(b1-2)[GlcNAc(b1-4)]Man(a1-3)[GlcNAc(b1-2)Man(a1-6)]Man(b1-4)GlcNAc(b1-4)GlcNAc
# Procedure, shortened: as §1
# [23] = molecular target: GlcNAc(b1-3)Gal(b1-4)GlcNAc
# Procedure, shortened: as §1
# [24] = molecular target: GlcNAc(b1-3)Gal(b1-4)GlcNAc(b1-2)Man(a1-3)[GlcNAc(b1-3)Gal(b1-4)GlcNAc(b1-2)Man(a1-6)]Man(b1-4)GlcNAc(b1-4)GlcNAc
# Procedure, shortened: as §1
# [25] = molecular target: GlcNAc(b1-3)Gal(b1-4)GlcNAc(b1-3)Gal(b1-4)GlcNAc(b1-3)Gal(b1-4)GlcNAc(b1-2)[GlcNAc(b1-3)Gal(b1-4)GlcNAc(b1-3)Gal(b1-4)GlcNAc(b1-3)Gal(b1-4)GlcNAc(b1-6)]Man(a1-6)[GlcNAc(b1-3)Gal(b1-4)GlcNAc(b1-3)Gal(b1-4)GlcNAc(b1-3)Gal(b1-4)GlcNAc(b1-2)Man(a1-3)]Man(b1-4)GlcNAc(b1-4)[Fuc(a1-6)]GlcNAc
# Procedure, shortened: as §1
# [26] = molecular target: GlcNAc(b1-3)[GlcNAc(b1-4)][GlcNAc(b1-6)]GlcNAc
# Procedure, shortened: as §1
# Man(a1-6)Man = molecular target: Man(a1-6)Man
# Procedure, shortened: as §1
# [27] = molecular target: Neu5Ac(a2-3)Gal(b1-3)[Fuc(a1-4)]GlcNAc(b1-3)Gal(b1-4)[Fuc(a1-3)]GlcNAc
# Procedure, shortened: as §1
# [28] = molecular target: Neu5Ac(a2-3)Gal(b1-4)GlcNAc(b1-2)Man(a1-3)[Neu5Ac(a2-3)Gal(b1-4)GlcNAc(b1-2)Man(a1-6)]Man(b1-4)GlcNAc(b1-4)GlcNAc
# Procedure, shortened: as §1
# [29] = molecular target: Neu5Ac(a2-3)Gal(b1-4)GlcNAc(b1-3)Gal(b1-4)GlcNAc(b1-6)[Gal(b1-3)]GalNAc
# Procedure, shortened: as §1
# [30] = molecular target: Neu5Ac(a2-3)Gal(b1-4)[Fuc(a1-3)]GlcNAc(b1-3)Gal
# Procedure, shortened: as §1
# [31] = molecular target: Neu5Ac(a2-3)Gal(b1-4)[Fuc(a1-3)]GlcNAc(b1-3)Gal(b1-4)[Fuc(a1-3)]GlcNAc(b1-3)Gal(b1-4)[Fuc(a1-3)]GlcNAc
# Procedure, shortened: as §1
# [32] = molecular target: Neu5Ac(a2-6)Gal(b1-4)GlcNAc(b1-2)Man(a1-6)Man(b1-4)GlcNAc(b1-4)GlcNAc
# Procedure, shortened: as §1
# [33] = molecular target: Neu5Ac(a2-6)Gal(b1-4)GlcNAc(b1-3)[Neu5Ac(a2-6)Gal(b1-4)GlcNAc(b1-6)]GalNAc
# Procedure, shortened: as §1
# [34] = molecular target: Neu5Ac(a2-8)Neu5Ac(a2-3)Gal(b1-3)GalNAc(b1-4)[Neu5Ac(a2-8)Neu5Ac(a2-3)]Gal(b1-4)Glc
# Procedure, shortened: as §1
binder,measurement,setting,value
B1,glycan array binding signal (z-score),[1],-0.382
same,glycan array binding signal (z-score),[2],5.1
same,glycan array binding signal (z-score),[3],-0.345
same,glycan array binding signal (z-score),[4],4.5
same,glycan array binding signal (z-score),[5],-0.366
same,glycan array binding signal (z-score),[6],3.74
same,glycan array binding signal (z-score),Gal(a1-3)Gal(b1-4)GlcNAc,5.2
same,glycan array binding signal (z-score),[7],4.75
same,glycan array binding signal (z-score),Gal(a1-4)GlcNAc,5.91
same,glycan array binding signal (z-score),Gal(a1-6)Glc,6.63
same,glycan array binding signal (z-score),Gal(b1-3)Gal,1.3
same,glycan array binding signal (z-score),[8],-0.36
same,glycan array binding signal (z-score),[9],0.34
same,glycan array binding signal (z-score),[10],0.491
same,glycan array binding signal (z-score),[11],-0.148
same,glycan array binding signal (z-score),[12],-0.145
same,glycan array binding signal (z-score),[13],-0.288
same,glycan array binding signal (z-score),[14],0.073
same,glycan array binding signal (z-score),[15],-0.231
same,glycan array binding signal (z-score),[16],-0.023
same,glycan array binding signal (z-score),[17],-0.387
same,glycan array binding signal (z-score),Gal4S(b1-4)GlcNAc,-0.182
same,glycan array binding signal (z-score),Gal6S(b1-3)GlcNAc6S,5.95
same,glycan array binding signal (z-score),Gal6S(b1-4)Glc6S,4.93
same,glycan array binding signal (z-score),Gal6S(b1-4)GlcNAc6S,4.56
same,glycan array binding signal (z-score),[18],-0.336
same,glycan array binding signal (z-score),GalNAc(b1-3)GalNAc,-0.424
same,glycan array binding signal (z-score),[19],-0.393
same,glycan array binding signal (z-score),GlcA(b1-6)Gal,5.98
same,glycan array binding signal (z-score),[20],-0.413
same,glycan array binding signal (z-score),[21],-0.35
same,glycan array binding signal (z-score),[22],-0.368
same,glycan array binding signal (z-score),[23],-0.312
same,glycan array binding signal (z-score),[24],-0.39
same,glycan array binding signal (z-score),[25],-0.37
same,glycan array binding signal (z-score),[26],-0.383
same,glycan array binding signal (z-score),Man(a1-6)Man,-0.371
same,glycan array binding signal (z-score),[27],-0.409
same,glycan array binding signal (z-score),[28],-0.356
same,glycan array binding signal (z-score),[29],-0.248
same,glycan array binding signal (z-score),[30],-0.385
same,glycan array binding signal (z-score),[31],-0.375
same,glycan array binding signal (z-score),[32],-0.426
same,glycan array binding signal (z-score),[33],-0.246
same,glycan array binding signal (z-score),[34],-0.003
